Active and inactive are the calls of the source. The calls were made as follows: active = hit-call score of the fitted dose curve at least 0.9, where 1 is the maximum; inactive = score below 0.9.

This passage reports outcome and AC50 results from PubChem BioAssay (EPA / NIEHS).

The assay is described as follows: BSK_KF3CT_SRB: Viability Assessment in the BioMAP Diversity Plus: KF3CT Assay (AID 2283069).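 Also: fitted for both signal gain and loss against DMSO baseline.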 The conditions noted are these: primary human keratinocytes with fibroblasts. The method, then: BSK_KF3CT is a cell-based, multiplexed-readout assay that uses keratinocytes and foreskin fibroblasts, a human skin primary cell co-culture, with measurements taken at 24 hours after chemical dosing in a 96-well plate.BSK_KF3CT_SRB is an assay component measured in the BSK_KF3CT assay. It measures 0.1% sulforhodamine related to cell death using Sulforhodamine staining technology.Data from the assay component BSK_KF3CT_SRB was analyzed into 1 assay endpoint. This assay endpoint, BSK_KF3CT_SRB, was analyzed with bidirectional fitting relative to DMSO as the negative control and baseline of activity. Using a type of viability reporter, gain or loss-of-signal activity can be used to understand changes in the signaling. Furthermore, this assay endpoint can be referred to as a primary readout, because this assay has produced multiple assay endpoints where this one serves a signaling function. To generalize the intended target to other relatable targets, this assay endpoint is annotated to the cell morphology intended target family, where the subfamily is cell conformation.
The levels of cell surface (or secreted, indicated by the prefix "s") biomarker endpoints were measured by ELISA. Overt cytotoxicity to cells in confluent adherent cultures (all systems other than the BT system) was assessed by measuring total protein levels using sulforhodamine B (SRB) staining in parallel cultures at the time of biomarker measurements, indicated as SRB endpoints. For proliferation assays for adherent cell types, individual cell types are cultured at sub-confluence and relative cell numbers quantified by SRB staining at time points optimized for each system (48 h: 3C and CASM3C systems; 72 h: BT and HDF3CGF systems; 96 h: SAg system). SRB was performed by staining cells with 0.1% SRB after fixation with 10% TCA and reading wells at 560 nm.Viability and proliferation of PBMC (T cells) was quantified by Alamar Blue reduction for the SAg and BT systems. For PBMC viability (referred to as PBMC Cytotoxicity within the assay endpoint names), cells were plated (75,000/well in a 96-well plate) and then chemical samples added for 1 h before addition of activators, SEB and TSST-1 (20 ng/mL final concentration each). Cells were incubated for 90 h. Then, Alamar Blue (20 uL/well) (Invitrogen, Cat DAL1100) was added for 6 h, and the plates were read with a fluorescence microplate reader at 546/580 nm (excitation/emission). For PBMC proliferation, cells were plated and activated as above but incubated for only 16 h prior to addition of Alamar Blue. Plates were read after 6 h.
As to `CCCCCCOCCO`, the result was inactive.

In the case of `COc1ccc(C)cc1N`, the outcome was inactive.

On to `Cc1ccc(Cl)cc1`, for which the result was inactive.

Take `Cc1cc(NC(=O)C(=O)O)cc(C)c1Oc1ccc(O)c2c1CCC2`: the outcome was inactive.

Turning to `CC1=C(/C=C/C(C)=C/C=C/C(C)=C/CO)C(C)(C)CCC1`, the outcome was inactive.

As to `c1cc(-c2ccncc2)ccn1`, the outcome was inactive.

As for `Oc1ccc2ccccc2c1N=Nc1ccccc1`, the result was inactive.

For the compound `CCCCCCCCCCCC(=O)OC`, the outcome was inactive.

With `O=c1[nH]cc(F)c(=O)[nH]1`, the outcome was inactive.

Turning to `NC(=O)Cn1c(=O)cc(CCN2CCN(c3nccc4sccc34)CC2)c2ccc(F)cc21`, the outcome was inactive.

With `Cc1nc(C)nc(N2C[C@@H](C)N(c3ccnc([C@@H](C)O)n3)[C@@H](C)C2)n1`, the result was inactive.

Consider `CC(=O)C(C)=CC1C(C)=CCCC1(C)C` (stereo not given), for which the outcome was inactive.

Regarding `CCCCOC(=O)CCCCCCCCC(=O)OCCCC`, the result was inactive.

As a reminder, the AC50 is the concentration at which the activity in the assay is half-maximal. For the compound `O=c1c(O)c(-c2ccc(O)c(O)c2)oc2cc(O)cc(O)c12`, the AC50 was 14.2 µM (active).

`CCCc1cc(=O)[nH]c(=S)[nH]1`: the outcome was inactive.

`Nc1ccc2c(c1)C(=O)c1ccccc1C2=O`: the outcome was inactive.

`CCCCCC(=O)O`: the result was inactive.

Take `CCCCCCCC=O`: the outcome was inactive.

As for `CCCCCCCCCCCCCCCC`, the result was inactive.

Consider `CCCCN(CCCC)CCCC`, for which the outcome was inactive.

`CCOC(=O)C(C)(C)Oc1ccc(Cl)cc1`: the result was inactive.

With `CCCCc1ccc2c(n1)[C@@H](c1ccc(OC)cc1C[C@H](C)C(=O)O)[C@H](C(=O)O)[C@H]2c1ccc2c(c1)OCO2`, the outcome was inactive.

Regarding `COc1ccc2c(c1)c(CC(=O)O)c(C)n2C(=O)c1ccc(Cl)cc1`, the result was inactive.

Turning to `Cc1cc(=O)[nH]c(=S)[nH]1`, the result was inactive.

Take `Cc1ccc(C)c(O)c1C`: the result was inactive.

As for `CC(=O)Oc1ccccc1C(=O)O`, the result was inactive.

On to `O=C(OCCCCCOC(=O)c1ccccc1)c1ccccc1`, for which the result was inactive.

With `Nc1nc(N)c2nc(CNc3ccc(C(=O)N[C@@H](CCC(=O)O)C(=O)O)cc3)cnc2n1`, the result was inactive.

As for `CC1(C)CC(N=C=O)CC(C)(CN=C=O)C1` (stereo not given), the result was inactive.

`CCCCCCCCCCC`: the outcome was inactive.

Regarding `CCc1c(C(=O)NN2CCCCC2)nn(-c2ccc(Cl)cc2Cl)c1-c1ccc(Br)cc1`, the AC50 is 7.2 µM (active).

Regarding `COc1cc(-c2nc(NC(=O)c3cc4cc(C)cc(C)c4n3CC(=O)O)sc2CCC2CCCCC2)c(OC)cc1Cl`, the AC50 was 1.64 µM (active).

Take `COc1ccc(S(=O)(=O)N2C(=O)[C@@](c3ccccc3OC)(N3C[C@H](O)C[C@H]3C(=O)N(C)C)c3cc(Cl)ccc32)c(OC)c1`: the result was inactive.

In the case of `OC[C@@H](O)[C@@H](O)[C@H](O)[C@H](O)CO`, the result was inactive.

With `Cc1cccc([N+](=O)[O-])c1C`, the outcome was inactive.

As for `O=[N+]([O-])C(CO)(CO)CO`, the result was inactive.

`CN1CCCC1=O`: the result was inactive.

In the case of `NCC1(Cc2noc(=O)[nH]2)CCCCC1`, the result was inactive.

As to `O=C(O)Cc1ccccc1Nc1c(Cl)cccc1Cl`, the result was inactive.

As to `CC(=O)OCCOCCOCCOC(C)=O`, the outcome was inactive.
